From PubChem BioAssay (NCI) come the findings set out here.

Values joined by “and” are separate entries in the source; they are usually repeats but may differ in a detail not shown here. Equal entries are not always repeated. The panel holds about 83,000 compounds, 20% with a hit somewhere; the sample as a whole holds those more often.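 The endpoint reported here, percent growth, reads 100 for growth as untreated, 0 for no net growth and -100 for all cells dead.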 Active and inactive are the calls of the source. Rule for the calls: active = growth percent below 10; inactive = the rest.

For this experiment, the system named is HL-60(TB) leukemia. Kind of experiment: NCI-60 one-dose screen, 48 h (100 = growth as untreated, 0 = no growth, -100 = all killed). The conditions noted are these: 10 µM unless noted.
As to `N=C1C(c2nc(-c3ccc(Br)cc3)cs2)=C(O)CN1CC1CCCO1` (configuration not stated), the growth is 98.3% (inactive).

In the case of `NC(CSC(c1ccccc1)(c1ccccc1)c1ccccc1)C(=O)NCC(=O)O` (configuration not stated), the growth is 55% (inactive).

As for `COc1cc2nc(N3CCN(C(=O)C4COc5ccccc5O4)CC3)nc(N)c2cc1OC` (configuration not stated), the growth is 104% (inactive) and 103% (inactive) and 99.9% (inactive).

Take `N=C(N)c1ccc(-c2ccc(-c3ccco3)o2)cc1`: the growth is 16.6% (inactive).

As to `Oc1ccc(Cc2ccccc2Cl)c(O)c1`, the growth is 97.4% (inactive).

As for `CC(=O)c1ccc(N2C(=O)c3ccc(Oc4ccccc4)cc3C2=O)cc1`, the growth is 105% (inactive).

Consider `CC(=O)Nc1nc(C)c(C(=O)NNS(=O)(=O)c2ccccc2)s1`, for which the growth is 174% (inactive).

Turning to `Cc1ccc(N)cc1S(=O)(=O)O`, the growth is 92.7% (inactive) and 111% (inactive).

Regarding `CCn1cnc(C[C@H](NC(=O)[C@H](CCCCNC(=O)Nc2cc(C(F)(F)F)cc(C(F)(F)F)c2)NC(=O)Nc2cc(C(F)(F)F)cc(C(F)(F)F)c2)C(=O)OC)c1`, the growth was -48.7% [100 µM] (active).

As for `CCCCCN(CCCCC)CC(O)c1cc2c(c3ccccc13)CCCC2` (configuration not stated), the growth was 18.6% (inactive) and 58.1% (inactive).

Consider `O=C(Nc1cc(Cl)ccc1O)c1ccc(Nc2ccnc(C(F)(F)F)c2)cc1`, for which the growth is -11% (active).

Consider `Cc1ccc(-c2nc3ccccn3c2/C=C2/C(=O)Nc3cc(Cl)ccc32)cc1`, for which the growth is 50.3% (inactive).

Regarding `CC1(c2ccccc2)NC(=O)N(CC(=O)Nc2cccc(I)c2)C1=O` (configuration not stated), the growth was 84.2% (inactive).

For `CC[C@H](Nc1ncnc2nc[nH]c12)c1nc2cccc(NCc3ccc(C(=O)NO)o3)c2c(=O)n1-c1ccccc1`, the growth was 81.4% (inactive).

As to `O=c1[nH]c2ccccc2cc1-c1nc2ccc(Cl)cc2[nH]1`, the growth was -26.1% (active).

As to `O=C(NCCCl)c1cc(Cl)cc(Cl)c1`, the growth was 95.5% (inactive).

As for `Cn1cnc2c1c(=O)n(CCC(=O)Nc1ccc(F)cc1)c(=O)n2C`, the growth was 113% (inactive).

For the molecule `NCCCCCC(=O)O`, the growth is 114% (inactive) and 92.6% (inactive) and 77.6% (inactive).

With `CCOC(=O)c1c[nH]c2cc(OCC3CC3)c(OCC3CC3)cc2c1=O`, the growth is 104% (inactive).

With `CN(C)c1ccc(C(=N)c2ccc(N(C)C)cc2)cc1`, the growth is 12.3% (inactive) and 6.84% (active).

For the molecule `COc1cc(OC)cc(-c2n[nH]nc2-c2ccc3c(c2)OCO3)c1`, the growth was 8.65% (active).

Regarding `CC(=O)Nc1cc(S(=O)(=O)O)cc2cc(S(=O)(=O)O)c(N=Nc3ccccc3)c(O)c12`, the growth is 109% (inactive) and 94.3% (inactive).

Regarding `COC(=O)[C@H](CC(C)C)NC(=O)NC(=O)NC(=O)CI`, the growth is 50.7% (inactive).

For the molecule `Cc1c(C(=O)NC(Cc2ccccc2)C(O)C(=O)NCc2ccc(F)cc2)[nH]c2ccccc2c1=O` (configuration not stated), the growth was 82% (inactive).

`COc1ccccc1/C=N\N=C(N/N=C/c1ccccc1OC)N/N=C/c1ccccc1OC`: the growth is 31.3% (inactive) and 41.7% (inactive).

For the molecule `O=C(/C=C\c1ccc(Cl)c(Cl)c1)c1ccccc1`, the growth is 59.3% (inactive) and 99.9% (inactive).

With `COc1ccc(OC)c(-c2c(C#N)c(-c3cccs3)nc3c2c(-c2ccccc2)nn3-c2ccccc2)c1`, the growth was 107% (inactive).

Take `CN1CCN(C(=O)OCc2ccc3c(Cl)cc(Cl)c(O)c3n2)CC1`: the growth is -18.9% (active).

On to `Nc1ccc(N2CCOCC2)cc1`, for which the growth was 81.8% (inactive).

As to `CN(C)CCCOc1c(Br)cc(/C=C/C(=O)N(C)CCc2cc(Br)c(OCCCN(C)C)c(Br)c2)cc1Br`, the growth is 81.9% (inactive).

Consider `O=C(Nn1c2c(sc1=Nc1ccccc1)C(=O)c1ccccc1C2=O)c1cc2ccc1CCc1ccc(cc1)CC2`, for which the growth was 91.6% (inactive).

Take `COc1cccc(-c2nc3occn3c2-c2ccnc(NCCCNS(=O)(=O)c3cccc(F)c3)n2)c1`: the growth is 112% (inactive).

Regarding `CCOC(=O)C1OC2(CCCC2)OC1C(=O)OCC` (configuration not stated), the growth is 87.4% (inactive).

Consider `O=C1N[C@@H]2NC(=[N+]3CCOCC3)N[C@@H]2N1`, for which the growth is 98% (inactive).

Take `O=C1c2cc(I)ccc2Oc2cc([N+](=O)[O-])ccc2N1c1ccc(Cl)cc1F`: the growth is 55.9% (inactive).

Consider `Cn1c2c(cc(S(=O)(=O)c3ccccc3)c1=O)CCc1c-2cnn1-c1ccccc1Cl`, for which the growth was 95.3% (inactive).

Take `COc1ccc(-c2cc(-c3cn(-c4cccc(Cl)c4)nc3-c3ccc(OC)cc3)[nH]c(=S)n2)cc1`: the growth was 60.4% (inactive).
